Measured values reported in PubChem BioAssay (NCATS).
Results filed as inconclusive are left out. The source made the active and inactive calls. Unless noted, calls come from the whole dose curve; as a rule, active = well fitted curve in either direction with a large enough effect (not every such curve was filed as active); inconclusive = small, poorly fitted or top-dose-only effect, or another doubt; inactive = flat fitted curve, though single readings scatter.

How the values were obtained:
[1] = AP1 Signaling Pathway (AID 357); conditions: ME-180 (cervical carcinoma) AP-1-bla reporter, EGF-induced, beta-lactamase ratio, 5 h; at 17.2 µM (top of the series) unless noted; note: % is set by controls: 0 for no effect and ±100 for the full control effect
How it was run: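 Titration-series screen for positive or negative modulators of EC50 EGF-induced signaling in ME-180 cells carrying an AP-1-driven beta-lactamase reporter. After 5 hours at 37 degrees Celsius, CCF4 460nm/530nm emission ratio gave %Activity; AC50 values derived.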

[2] = NFAT Signaling Pathway (AID 444); conditions: Jurkat NFAT-bla M1, carbachol, beta-lactamase ratio, 5 h; at 17.2 µM (top of the series) unless noted;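 note: carbachol stimulus at about its EC50 of 1 µM final; % is set by controls: 0 for no effect and ±100 for the full control effect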
How it was run: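 Jurkat cells with NFAT-driven β-lactamase reporter and co-expressed M1 receptor, stimulated with carbachol (final 1 uM, ~EC50), compound titration, 5 h at 37 °C. CCF4 loaded 1 h at RT; 460/530 nm ratio gave %activity and AC50.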

[3] = Stat Signaling Pathway (AID 446);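 note: ME-180 cervical cancer cells given 40 pM IL-6 alongside compound; SIE-controlled beta-lactamase reporter measured as 460/530 nm FRET emission ratio; % is set by controls: 0 for no effect and ±100 for the full control effect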
How it was run: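 Compound effects on IL-6-induced STAT reporter activity were measured in ME-180 cells. After overnight culture, cells were co-treated with 40 pM IL-6 for 5 hrs before beta-lactamase substrate loading at room temperature.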

[4] = biological target: Glucocorticoid receptor (Homo sapiens) (UniProt P04150); assay: GR-GFP Redistribution (AID 450;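 active = compounds whose dose series gives a full or clear partial fitted curve of increased nuclear translocation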; note: potency is the fitted concentration of half-maximal effect); conditions: U2OS GR-GFP nuclear translocation, laser cytometry, 2 h
Glucocorticoid receptor (Homo sapiens), sequence (P04150 whole entry, looked up): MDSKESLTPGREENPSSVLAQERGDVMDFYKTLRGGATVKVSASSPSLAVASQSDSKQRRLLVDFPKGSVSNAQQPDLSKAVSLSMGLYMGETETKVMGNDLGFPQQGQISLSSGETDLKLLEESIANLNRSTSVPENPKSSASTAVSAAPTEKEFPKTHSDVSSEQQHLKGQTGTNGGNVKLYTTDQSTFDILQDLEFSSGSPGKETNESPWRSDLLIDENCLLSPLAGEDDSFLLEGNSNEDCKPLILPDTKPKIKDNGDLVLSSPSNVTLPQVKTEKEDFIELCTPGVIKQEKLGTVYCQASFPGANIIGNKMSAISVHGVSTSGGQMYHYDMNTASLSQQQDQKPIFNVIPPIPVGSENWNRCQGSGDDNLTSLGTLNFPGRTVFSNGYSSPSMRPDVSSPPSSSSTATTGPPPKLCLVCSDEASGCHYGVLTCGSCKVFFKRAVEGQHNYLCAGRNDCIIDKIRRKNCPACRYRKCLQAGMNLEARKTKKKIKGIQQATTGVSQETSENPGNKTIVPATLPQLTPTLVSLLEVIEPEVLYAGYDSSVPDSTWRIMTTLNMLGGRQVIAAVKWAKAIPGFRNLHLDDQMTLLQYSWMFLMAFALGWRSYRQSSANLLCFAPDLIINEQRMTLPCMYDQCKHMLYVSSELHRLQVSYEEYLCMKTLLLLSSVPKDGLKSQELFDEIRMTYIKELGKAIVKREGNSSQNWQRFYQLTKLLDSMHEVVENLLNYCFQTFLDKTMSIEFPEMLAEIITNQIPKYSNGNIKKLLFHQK

CCCCCCn1c(O)c(C=NCCCn2ccnc2)c(=O)[nH]c1=O
inactive: activity change, negative = inhibition [1] -8.92% | activity change, negative = inhibition [2] -9.29% | outcome [3] | Potency [4] > 20.6 µM

c1ccc(Cn2ccnc2)cc1
inactive: activity change, negative = inhibition [1] 3.97% | activity change, negative = inhibition [2] -0.8% | outcome [3] | Potency [4] > 20.6 µM

O=C1c2ccccc2C(=O)N1Cc1nc2ccccc2c(=O)n1-c1cccnc1
inactive: activity change, negative = inhibition [1] 24% | activity change, negative = inhibition [2] -3.03% | outcome [3] | Potency [4] > 20.6 µM

CCN(CC)CCCC(C)N=C(c1ccccc1)c1c(O)n(C)c(=O)n(C)c1=O (stereo not given)
inactive: activity change, negative = inhibition [1] -17.7% | activity change, negative = inhibition [2] -29.5% | outcome [3] | Potency [4] > 20.6 µM

O=P(c1ccccc1)(c1ccccc1)N1CCCCC1
inactive: activity change, negative = inhibition [1] -9.35% | activity change, negative = inhibition [2] -3.91% | outcome [3] | Potency [4] > 20.6 µM

CC(C)C(=O)N1CCN(CCN=Cc2c(O)n(C)c(=O)n(C)c2=O)CC1
inactive: activity change, negative = inhibition [1] 10.2% | activity change, negative = inhibition [2] -6.53% | outcome [3] | Potency [4] > 20.6 µM

CCn1c(O)c(C(=O)CC2NCCc3ccccc32)c(=O)n(CC)c1=S (stereo not given)
inactive: activity change, negative = inhibition [1] 5.38% | activity change, negative = inhibition [2] 22.3% | outcome [3] | Potency [4] > 20.6 µM

O=c1[nH]c(=O)n(Cc2ccco2)c(O)c1C=NCCCn1ccnc1
inactive: activity change, negative = inhibition [1] 10% | activity change, negative = inhibition [2] -8.42% | outcome [3] | Potency [4] > 20.6 µM

CCCSP1(=S)NCCCO1 (stereo not given)
inactive: activity change, negative = inhibition [1] 32.4% | activity change, negative = inhibition [2] 2.72% | outcome [3] | Potency [4] > 20.6 µM

Nc1ncc(P(=S)(N2CCOCC2)N2CCOCC2)s1
inactive: activity change, negative = inhibition [1] 10.9% | activity change, negative = inhibition [2] 4.78% | outcome [3] | Potency [4] > 20.6 µM
